In paper PMC5700166:
Substitutions are numbered along the chain they refer to.

Key:
Experiment in all cases: protein-binding microarray (PBM); PBM: ~300 nM protein, 6 mM HEPES pH 7.8, 80 mM KCl, 0.5 mM EDTA, 0.5 mM EGTA, 6% glycerol, 35 ng/ul poly-dIdC, 1% milk, 1 h, room temperature; Ap Aiptasia and Nv Nematostella (sea anemones) / Co Capsaspora / Aq Amphimedon (sponge) / Dm Drosophila / Hu human; RHD is the Rel homology domain; high values mean tight binding
Conditions in all cases: dsDNA, one strand shown
GST-Ap-NF-kB RHD = target: T1, GST-Ap-NF-kB RHD (Exaiptasia pallida (Aiptasia), UniProt A0A913YAJ5 2-422)
T1 sequence: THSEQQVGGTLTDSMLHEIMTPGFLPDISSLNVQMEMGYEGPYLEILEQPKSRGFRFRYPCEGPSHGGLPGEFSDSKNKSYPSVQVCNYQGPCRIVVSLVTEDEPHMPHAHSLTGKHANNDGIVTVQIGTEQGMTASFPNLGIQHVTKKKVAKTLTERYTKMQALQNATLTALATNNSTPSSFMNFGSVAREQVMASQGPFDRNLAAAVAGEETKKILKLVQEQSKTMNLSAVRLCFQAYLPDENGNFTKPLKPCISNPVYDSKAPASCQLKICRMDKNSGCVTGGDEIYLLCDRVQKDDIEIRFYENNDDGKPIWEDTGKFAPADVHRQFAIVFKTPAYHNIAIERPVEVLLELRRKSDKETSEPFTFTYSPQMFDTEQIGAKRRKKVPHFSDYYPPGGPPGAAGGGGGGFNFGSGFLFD

[1] = target: T2, GST-Nv-NF-kB (Cys allele) (Nematostella vectensis, UniProt E5G601 2-411)
T2 sequence: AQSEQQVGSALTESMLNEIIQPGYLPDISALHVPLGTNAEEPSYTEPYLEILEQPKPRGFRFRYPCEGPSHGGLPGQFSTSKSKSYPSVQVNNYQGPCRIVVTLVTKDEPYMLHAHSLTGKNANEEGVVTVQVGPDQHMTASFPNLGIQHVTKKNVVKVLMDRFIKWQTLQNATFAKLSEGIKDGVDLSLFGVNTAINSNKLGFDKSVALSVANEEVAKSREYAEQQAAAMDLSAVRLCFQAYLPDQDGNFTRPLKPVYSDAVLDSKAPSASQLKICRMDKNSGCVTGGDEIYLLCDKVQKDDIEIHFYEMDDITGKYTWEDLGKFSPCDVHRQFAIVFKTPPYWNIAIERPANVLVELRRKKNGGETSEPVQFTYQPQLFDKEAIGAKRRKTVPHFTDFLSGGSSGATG

[2] = target: T3, GST-Nv-NF-kB (Ser allele) (Nematostella vectensis, UniProt A7UNT2 2-411)
T3 sequence: T2 sequence with Q21R, C66S, S207N, E215Q, V217A, E225K, A268E, D399E

GST-Co-NF-kB = target: T4, GST-Co-NF-kB (Capsaspora owczarzaki, UniProt F1ARL5 200-546)
T4 sequence: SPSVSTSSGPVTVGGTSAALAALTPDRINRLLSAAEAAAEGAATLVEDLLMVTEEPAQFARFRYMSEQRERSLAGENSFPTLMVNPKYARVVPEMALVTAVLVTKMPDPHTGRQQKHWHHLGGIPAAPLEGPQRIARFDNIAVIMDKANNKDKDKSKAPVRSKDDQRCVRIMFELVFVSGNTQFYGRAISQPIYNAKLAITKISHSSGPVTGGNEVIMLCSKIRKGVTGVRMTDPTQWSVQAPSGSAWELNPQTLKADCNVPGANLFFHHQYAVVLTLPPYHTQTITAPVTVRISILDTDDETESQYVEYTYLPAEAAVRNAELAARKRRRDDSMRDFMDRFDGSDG

GST-Dm-Relish = target: T5, GST-Dm-Relish (Drosophila melanogaster, UniProt Q94527 99-473)
T5 sequence: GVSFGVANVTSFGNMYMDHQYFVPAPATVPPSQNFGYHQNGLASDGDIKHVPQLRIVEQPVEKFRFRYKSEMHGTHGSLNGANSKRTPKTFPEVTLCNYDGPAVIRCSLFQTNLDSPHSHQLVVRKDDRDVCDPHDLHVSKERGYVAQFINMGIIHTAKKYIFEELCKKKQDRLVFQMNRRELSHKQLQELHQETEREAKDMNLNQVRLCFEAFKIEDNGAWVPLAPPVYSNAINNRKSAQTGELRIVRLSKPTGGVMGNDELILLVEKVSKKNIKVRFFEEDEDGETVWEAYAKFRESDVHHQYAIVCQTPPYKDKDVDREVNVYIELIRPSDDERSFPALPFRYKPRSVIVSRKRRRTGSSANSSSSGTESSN

GST-Aq-NF-kB = target: T6, GST-Aq-NF-kB (Amphimedon queenslandica, UniProt A9Y5G7 2-389)
T6 sequence: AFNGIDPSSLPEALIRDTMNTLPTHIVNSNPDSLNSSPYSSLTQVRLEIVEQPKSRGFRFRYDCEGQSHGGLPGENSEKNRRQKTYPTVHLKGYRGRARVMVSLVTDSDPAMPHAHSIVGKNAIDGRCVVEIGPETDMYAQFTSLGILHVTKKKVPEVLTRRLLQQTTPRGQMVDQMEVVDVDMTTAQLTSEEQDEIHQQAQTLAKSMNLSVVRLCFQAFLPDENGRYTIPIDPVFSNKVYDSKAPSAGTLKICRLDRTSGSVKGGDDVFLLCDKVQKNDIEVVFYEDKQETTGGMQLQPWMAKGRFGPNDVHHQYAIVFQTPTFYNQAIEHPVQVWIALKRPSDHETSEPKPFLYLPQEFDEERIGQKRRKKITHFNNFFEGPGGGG

GST-Hu-p50 = GST-Hu-p50 (Homo sapiens, UniProt P19838 7-356)
Sequence of GST-Hu-p50 (P19838 7-356): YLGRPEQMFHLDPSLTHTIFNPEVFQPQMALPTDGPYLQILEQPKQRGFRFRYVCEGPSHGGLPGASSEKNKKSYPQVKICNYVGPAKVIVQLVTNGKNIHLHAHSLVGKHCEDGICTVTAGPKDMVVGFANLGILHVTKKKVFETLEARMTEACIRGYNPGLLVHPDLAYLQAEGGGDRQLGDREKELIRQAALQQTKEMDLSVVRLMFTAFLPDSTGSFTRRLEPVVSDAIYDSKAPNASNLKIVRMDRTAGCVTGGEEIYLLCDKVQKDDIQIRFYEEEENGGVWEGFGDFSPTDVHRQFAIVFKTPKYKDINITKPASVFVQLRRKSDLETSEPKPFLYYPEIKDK

“CCGATTAACATCACGGGAAAACCTGATGTTAATCGGGTCTTGATTCGCTTGACGCTGCTG” showed a binding signal (GST-Ap-NF-kB RHD) of 4.2 z-score, a binding signal [1] of 4.49 z-score and a binding signal [2] of 5.49 z-score. The binding signal (GST-Co-NF-kB) was 5.1 z-score, the binding signal (GST-Dm-Relish) was 4.62 z-score and the binding signal (GST-Aq-NF-kB) was 5.78 z-score. It also gave a binding signal (GST-Hu-p50) of 3.46 z-score.

With “CCGATTAACATCAGGGGAAACTATGATGTTAATCGGGTCTTGATTCGCTTGACGCTGCTG” the binding signal (GST-Ap-NF-kB RHD) was 6.82 z-score, the binding signal [1] was 7.81 z-score and the binding signal [2] was 10.9 z-score. For the same sequence, the binding signal (GST-Co-NF-kB) was 9.61 z-score, the binding signal (GST-Dm-Relish) was 3.46 z-score and the binding signal (GST-Aq-NF-kB) was 5.53 z-score. The binding signal (GST-Hu-p50) was 6.14 z-score.

“CCGATTAACATCAATGTTCCCCCTGATGTTAATCGGGTCTTGATTCGCTTGACGCTGCTG” gave a binding signal (GST-Ap-NF-kB RHD) of 6.95 z-score, a binding signal [1] of 6.49 z-score and a binding signal [2] of 7.58 z-score. For the same sequence, the binding signal (GST-Co-NF-kB) was 11 z-score, the binding signal (GST-Dm-Relish) was 5.32 z-score and the binding signal (GST-Aq-NF-kB) was 6.17 z-score. For the same sequence, the binding signal (GST-Hu-p50) was 5.74 z-score.

In the case of “CCGATTAACATCAGGGGGGTGTATGATGTTAATCGGGTCTTGATTCGCTTGACGCTGCTG”, the binding signal (GST-Ap-NF-kB RHD) is reported as 3.69 z-score, the binding signal [1] is reported as 3.97 z-score and the binding signal [2] is reported as 4.14 z-score. For the same sequence, the binding signal (GST-Co-NF-kB) was 4.29 z-score, the binding signal (GST-Dm-Relish) was 4.17 z-score and the binding signal (GST-Aq-NF-kB) was 4.24 z-score. For the same sequence, the binding signal (GST-Hu-p50) was 3.91 z-score.

“CCGATTAACATCAAGAGATCCCCTGATGTTAATCGGGTCTTGATTCGCTTGACGCTGCTG” gave a binding signal (GST-Ap-NF-kB RHD) of 6.49 z-score, a binding signal [1] of 5.71 z-score and a binding signal [2] of 6.22 z-score. It also gave a binding signal (GST-Co-NF-kB) of 2.3 z-score, a binding signal (GST-Dm-Relish) of 6.47 z-score and a binding signal (GST-Aq-NF-kB) of 4.97 z-score. It also gave a binding signal (GST-Hu-p50) of 4.57 z-score.

“CCGATTAACATCAAAGTTTCCCATGATGTTAATCGGGTCTTGATTCGCTTGACGCTGCTG” was tested, and the binding signal (GST-Ap-NF-kB RHD) was 2.54 z-score, the binding signal [1] was 4.29 z-score and the binding signal [2] was 3.82 z-score. The binding signal (GST-Co-NF-kB) was 4.66 z-score, the binding signal (GST-Dm-Relish) was 2.05 z-score and the binding signal (GST-Aq-NF-kB) was 4.32 z-score. For the same sequence, the binding signal (GST-Hu-p50) was 3.28 z-score.

“CCGATTAACATCAATAAACCCCCTGATGTTAATCGGGTCTTGATTCGCTTGACGCTGCTG” was tested, and the binding signal (GST-Ap-NF-kB RHD) was 7.76 z-score, the binding signal [1] was 6.85 z-score and the binding signal [2] was 7.79 z-score. It also gave a binding signal (GST-Co-NF-kB) of 2.94 z-score, a binding signal (GST-Dm-Relish) of 9.45 z-score and a binding signal (GST-Aq-NF-kB) of 6.33 z-score. It also gave a binding signal (GST-Hu-p50) of 6.85 z-score.

Sequence “CCGATTAACATCACAATATCCCCTGATGTTAATCGGGTCTTGATTCGCTTGACGCTGCTG” has a binding signal (GST-Ap-NF-kB RHD) of 7.16 z-score, a binding signal [1] of 6.58 z-score and a binding signal [2] of 7.91 z-score. The binding signal (GST-Co-NF-kB) was 4.15 z-score, the binding signal (GST-Dm-Relish) was 5.03 z-score and the binding signal (GST-Aq-NF-kB) was 4.96 z-score. The binding signal (GST-Hu-p50) was 4.67 z-score.

For “CCGATTAACATCAAGACTTCCCCTGATGTTAATCGGGTCTTGATTCGCTTGACGCTGCTG”, the binding signal (GST-Ap-NF-kB RHD) was 6.45 z-score, the binding signal [1] was 7.56 z-score and the binding signal [2] was 7.93 z-score. The binding signal (GST-Co-NF-kB) was 5.12 z-score, the binding signal (GST-Dm-Relish) was 7.71 z-score and the binding signal (GST-Aq-NF-kB) was 6.38 z-score. For the same sequence, the binding signal (GST-Hu-p50) was 5.95 z-score.

Sequence “CCGATTAACATCAAGGGTTTCCCTGATGTTAATCGGGTCTTGATTCGCTTGACGCTGCTG” has a binding signal (GST-Ap-NF-kB RHD) of 4.12 z-score, a binding signal [1] of 4.79 z-score and a binding signal [2] of 4.07 z-score. For the same sequence, the binding signal (GST-Co-NF-kB) was 3.82 z-score, the binding signal (GST-Dm-Relish) was 7.83 z-score and the binding signal (GST-Aq-NF-kB) was 5.56 z-score. For the same sequence, the binding signal (GST-Hu-p50) was 3.28 z-score.
